Source: the supplement of paper PMC10941209
A number with no mark means an inactive call.

What follows are molecules tested on Toxoplasma gondii RH 2F1 tachyzoites (intracellular in HFF) (assay: parasite survival relative to DMSO control; higher = less antiparasitic activity, active = 20 or less). Conditions: 1 µM; 72 h.
Experimental: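 Primary single-dose screen of the MMV Pandemic Response Box at 1 uM against T. gondii RH-2F1 (beta-galactosidase) tachyzoites in HFF cells, 72 h at 37 C. Parasite growth read by CPRG absorbance at 570 nm and normalised to DMSO-treated infected controls (% survival); pyrimethamine was the reference drug. The paper calls at least 80% inhibition a hit.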

| Structure (SMILES) | parasite survival |
| --- | --- |
| FC(F)(F)c1cc(C(F)(F)F)c2ccc3nc(-c4nnco4)cn3c2n1 | 77.8% |
| O=[N+]([O-])c1cn(Cc2nc(O)nc(O)c2Br)cn1 | 58.1% |
| Cc1cc(CCOc2c(C)cc(-c3nnn(C)n3)cc2C)on1 | 65.1% |
| NC(=O)c1[nH]c2ccc(S(N)(=O)=O)cc2c1-c1ccccc1 | 72.1% |
| CC(C)=CCC/C(C)=C/CNCCNC1C2CC3CC(C2)CC1C3 (stereo not given) | 8.85% (active) |
| Cc1cc(C)n2nc(C(=O)NS(=O)(=O)c3c(C)cccc3OC(F)(F)F)nc2n1 | 45.7% |
| O=C(NCc1ccc(F)cc1)c1c(O)c2ncccc2[nH]c1=O | 75.5% |
| C=C[C@]1(C)C[C@@H](OC(=O)CS[C@@H]2C[C@H]3CC[C@@H](C2)N3C)[C@]2(C)[C@H](C)CC[C@]3(CCC(=O)[C@H]32)[C@@H](C)[C@@H]1O | 18.1% (active) |
| Cc1cccc(C)c1C(=O)Nc1nc(-c2ccccn2)cc2ccccc12 | 4.42% (active) |
| CCOC(=O)/C=C/[C@H](C[C@@H]1CCNC1=O)NC(=O)[C@@H](CC(=O)[C@@H](NC(=O)c1cc(C)on1)C(C)C)Cc1ccc(F)cc1 | 48.2% |
| Nc1nc(C(F)(F)F)cc2c1[nH]c(=O)n2Cc1ccccc1 | 49.1% |
| Nc1nc2c(ncn2COCCO)c(=O)[nH]1 | 67.4% |
| CN(C(=O)C1(c2ccc(Cl)cc2)CCC1)c1ccccc1 | 83.6% |
| COc1ccc(C[C@@H](C)[C@@H](C)Cc2ccc(OC)c(OC)c2)cc1OC | 77.7% |
| CC1(C)[C@H](C(=O)O)N2C(=O)C[C@H]2S1(=O)=O | 35.7% |
| CCc1cc(Cc2cnc(N)nc2N)cc2c1N(C)CCC2C (stereo not given) | 45.2% |
| Clc1cc(Cl)c2c(c1)CCc1ccccc1C2n1ccnc1 (stereo not given) | 7.97% (active) |
| O=C1CCC(N2C(=O)c3ccccc3C2=O)C(=O)N1 (stereo not given) | 58.1% |
| O=S(=O)(Nc1ccc(O)cc1)c1cccc2cccnc12 | 64.4% |
| CCCCc1ccc(S(=O)(=O)Nc2cc(C)on2)cc1 | 39.1% |

| Structure (SMILES) | parasite survival |
| --- | --- |
| c1cc(CN2CCCNCCNCCCNCC2)ccc1CN1CCCNCCNCCCNCC1 | 91.5% |
| COc1cc(C(C(=O)NC2CCCCC2)N(C(=O)Cc2c[nH]c3ccccc23)c2ccc(C(C)C)cc2)cc(OC)c1OC (stereo not given) | 46.5% |
| OB1OCc2cc(Cl)ccc21 | 57.2% |
| CC(C)Oc1ccc(-n2cnc3cc(/C=C\c4ccc(C(C)(C)O)cc4)ccc32)cc1 | 31.7% |
| Cc1ccc(S(=O)(=O)Nc2cccc3cccnc23)cc1 | 4.22% (active) |
| CCNC(=O)Nc1cc(-c2ccccc2)c(-c2cncc(C(=O)O)c2)cn1 | 33% |
| Nc1nc(N)c2c(Sc3ccccc3)cccc2n1 | 11.4% (active) |
| CC(=O)N1CCN(c2ccc(OCC3COC(Cn4ccnc4)(c4ccc(Cl)cc4Cl)O3)cc2)CC1 (stereo not given) | 58.4% |
| CC[C@H](CO)Nc1nc(NCc2ccccc2)c2ncn(C(C)C)c2n1 | 87.1% |
| c1ccc(-c2nnc3c4ccccc4c(N4CCNCC4)nn23)cc1 | 11.3% (active) |
| O=c1cc(NCCCN[C@@H]2CCOc3c(Br)cc(Br)cc32)[nH]c2ccsc12 | 30.7% |
| COc1cc(C)c2c(Oc3cccc(C(F)(F)F)c3)c(OC)cc(NC(C)CCCN)c2n1 (stereo not given) | 27.2% |
| Nc1nc(=O)c(Br)c(-c2ccccc2)[nH]1 | 75.4% |
| NCCCc1ccccc1C(=O)Nc1ncc([N+](=O)O)s1 | 47.9% |
| O=C(O)CSc1cc(NS(=O)(=O)c2cccc3cccnc23)c2ccccc2c1O | 60.2% |
| CCCNc1ccc(S(=O)(=O)Nc2cc(C)on2)cc1 | 65.5% |
| O=C(NNC(=S)Nc1ccc(Cl)cc1)c1ccncc1 | 65% |
| CC[C@H](NC(=O)[C@H](C)NC)C(=O)N1C[C@@H](O)C[C@H]1Cc1c(-c2[nH]c3cc(F)ccc3c2C[C@@H]2C[C@H](O)CN2C(=O)[C@H](CC)NC(=O)[C@H](C)NC)[nH]c2cc(F)ccc12 | 8.15% (active) |
| O=C1C=C(c2ccccc2)S(=O)(=O)c2ccccc21 | 44.4% |
| O=C(N[C@H](Cc1cccc2ccccc12)C(=O)NCCc1c[nH]cn1)C1Cc2ccccc2C1 | 33.7% |
